Source: PubChem (several laboratories)
Most compounds without a hit are left out; they make up all but 0.57% or so of the library.
CatB block: human cathepsin B inhibition. inhibition, %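 (tested at 10 µM)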. actives 0.1% (n = 63,000). purified cathepsin B, fluorogenic substrate, fluorescence; in the data active = inhibition above about 21%;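 also: 0% = enzyme with no compound and 100% = no enzyme blank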
Cdc25B block: human M-phase inducer phosphatase 2 inhibition; P30305; actives 0.1% (n = 65,000); recombinant Cdc25B, OMFP fluorescence Ex485/Em525; AID 368; inhibition, %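 (compounds tested at 10 µM final in the well)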; in the data active = inhibition above about 50%
DUSP1 inh: human dual specificity phosphatase 1 inhibition | recombinant MKP-1, OMFP hydrolysis fluorescence | inhibition, %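 (compounds tested at a single concentration somewhere between 10 and 100 µM)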 | actives 0.15% (n = 65,000) | AID 374;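 active = inhibition above about 50%, limit read from the data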;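 also: 0% = DMSO max control wells and 100% = wells with enzyme stopped by NaOH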
Target sequence (P28562 whole entry, looked up): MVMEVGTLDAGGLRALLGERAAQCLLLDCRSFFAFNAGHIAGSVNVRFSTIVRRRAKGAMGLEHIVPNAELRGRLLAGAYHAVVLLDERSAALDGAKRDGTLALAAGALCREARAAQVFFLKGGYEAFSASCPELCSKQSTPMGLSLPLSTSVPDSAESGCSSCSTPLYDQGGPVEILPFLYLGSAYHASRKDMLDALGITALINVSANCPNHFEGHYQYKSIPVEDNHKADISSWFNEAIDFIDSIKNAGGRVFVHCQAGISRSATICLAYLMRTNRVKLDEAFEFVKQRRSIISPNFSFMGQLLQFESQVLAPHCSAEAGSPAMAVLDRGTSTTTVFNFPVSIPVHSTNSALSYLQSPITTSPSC
CatL inh: blocks human cathepsin L protease activity. P07711. purified cathepsin L, fluorogenic substrate, fluorescence. inhibition, %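 (tested at 10 µM)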. actives 0.17% (n = 58,000). AID 460; in the data active = inhibition above about 45%;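 also: 0% = enzyme with no compound and 100% = no enzyme blank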
CatB mix inh: inhibitors of human cathepsin B in compound mixtures; Purified cathepsin B, AMC dipeptide fluorescence; inhibition, %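 (ten-compound pools at 5 µM per compound and 50 µM total)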; actives 0.06% (n = 62,000); in the data active = inhibition above about 22%, passing the limit was not always enough;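 also: 0% = enzyme without compound and 100% = no enzyme blank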
CatS block: human cathepsin S inhibition. P25774. recombinant cathepsin S, AMC dipeptide fluorescence, pooled mixtures. inhibition, %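 (tested at 5 µM per compound within 10-compound mixtures)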. actives 0.06% (n = 62,000); in the data active = inhibition above about 32%, passing the limit was not always enough;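 also: 0% = enzyme without compound and 100% = blank without enzyme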
An asterisk follows results filed as active; u = inconclusive; x = no result shown.

SMILES	CatB block	Cdc25B block	DUSP1 inh	CatL inh	CatB mix inh	CatS block
Cc1ccc(S(=O)(=O)NCCNC(=O)CN2CCCC2)cc1	0	-9	-3	3	-1	4
NS(=O)(=O)c1ccc(CCNC(=O)C2CCCN2C(=O)OCc2ccccc2)cc1 (stereo unspecified)	x	4	-7	x	x	x
COc1cc(C(=O)Oc2ccccc2)ccc1OCc1c(C)noc1C	-6	3	1	4	-4	-10
O=C(CCCc1cccs1)Nc1nc2c(s1)CCCC2	-2	10	-3	48*	7	7
COc1ccc(CNC(=O)C2CCCN2C(=O)NC2CCCCC2)cc1 (stereo unspecified)	5	-7	-11	11	4	0
O=C(NC1CCCCC1)C1CCN(C(=O)NCc2ccccc2)CC1	2	-6	-5	-4	6	-3
COc1ccc(NC(=O)CC2SC(=Nc3ccccc3)NC2=O)c(OC)c1 (stereo unspecified)	-5	0	10	9	-4	10
C=CCSC1=C(C#N)C(c2ccc(OCC)cc2)CC(=O)N1 (stereo unspecified)	2	-28	-3	102*	-4	u
Cc1nnc(SCc2nnc(-c3ccccc3Br)o2)n1-c1ccccc1	0	23	12	82*	8	5
COc1ccc(-n2c(SCC(=O)N3CCCC3)nc3c([nH]c4ccccc43)c2=O)cc1	-1	-42	54*	x	1	-2
CC12CC(NC(=O)N1c1ccc(C(=O)N3CCN(c4ccc(F)cc4)CC3)cc1)c1ccccc1O2 (stereo unspecified)	3	8	53*	2	5	-1
Cc1nnc(SC(C)C(=O)Nc2ccc(S(=O)(=O)N3CCCCCC3)cc2)s1 (stereo unspecified)	6	-9	-9	29	3	5
CCC(=O)NC1(C(F)(F)F)C(=O)Nc2c1c(=O)n(C)c(=O)n2C (stereo unspecified)	1	60*	4	-1	-3	26
O=C1CC(N2CCN(CCc3ccccn3)CC2)C(=O)N1c1ccc(Cl)cc1 (stereo unspecified)	1	59*	12	-2	1	17
CCOc1ccc(S(=O)(=O)N2CCN(c3ccccc3)CC2)c2cccnc12	5	-3	28	11	3	9
CC1(C)NC(=O)N(CCOc2cccc(Cl)c2Cl)C1=O	-2	-16	-7	-2	-4	7
COC(=O)c1ccc(CSc2nnnn2Cc2ccccc2)cc1	5	-15	-4	-3	0	21
COc1ccc(-c2csc(NC(=O)C3CCCO3)n2)cc1 (stereo unspecified)	6	2	-5	x	0	-10
CC(C)(C)NCC(O)COc1cccc2c1C[C@H](O)[C@H](O)C2 (stereo partly specified)	-2	100*	-16	20	-6	5
O=C(Cn1nnc(-c2ccccc2)n1)OCc1ccccc1	-2	72*	-1	x	1	-1
Cc1cccc(N=c2oc3cc(O)ccc3cc2C(N)=O)c1	-5	-2	13	-94	-5	0
Cc1ccc2nc(C(O)C(O)c3nc4ccc(C)cc4[nH]3)[nH]c2c1 (stereo unspecified)	0	5	-2	62*	3	-11
CCOC(=O)C(CC)n1cnc2sc3c(c2c1=O)CCC3 (stereo unspecified)	0	84*	-24	1	6	12
O=C(CN1CCN(Cc2ccccc2)CC1)N1CCCc2c1c(=O)oc1ccc(O)cc21	1	22	1	-7	-1	-2
COc1ccc(-c2noc(COc3ccc(C)c(C)c3)n2)cc1OC	2	-20	16	8	3	-2
SMILES	CatB block	Cdc25B block	DUSP1 inh	CatL inh	CatB mix inh	CatS block
O=C(CNC(=O)c1ccco1)OCN1C(=O)c2ccccc2C1=O	21*	-1	4	1	25*	-10
Cc1ccc(CN2C(=O)CCC2C(=O)NCc2ccc(F)cc2)cc1 (stereo unspecified)	-1	6	22	-2	5	-3
CCN(CC)CCNc1nc2c(c(=O)[nH]c(=O)n2C)n1CC(O)COc1ccc(Cl)cc1Cl (stereo unspecified)	1	-8	-10	19	2	-2
Cc1cccc(N(C(=O)CCC(=O)Nc2ccccn2)C(C(=O)NC(C)C)c2ccc(O)cc2)c1 (stereo unspecified)	4	-3	-12	12	-2	3
CCCN(CCC)CCNC(=O)c1cc2c(=O)n(C)c3ccccc3c2n1C	3	-7	-9	-3	-7	77*
COc1ccc(CNC(=O)C(C)NC(=O)c2cc3ccccc3o2)cc1 (stereo unspecified)	0	4	2	-4	7	-8
Cc1ccc(Cl)cc1N1CCN(C(=O)c2cn(C)c(=O)c3c2c2ccccc2n3C)CC1	-1	-8	35	-9	-6	-2
Cn1c(C(=O)N2CCN(Cc3ccccc3)CC2)cc2c(=O)n(C)c3ccccc3c21	-1	-4	23	18	1	51*
CCOC(=O)CSc1nnc(CSc2nc(C)cc(C)n2)n1Cc1ccco1	x	7	-1	x	x	x
Cc1cc(C)nc(N2CCC(C(=O)NCc3ccco3)CC2)n1	-8	-5	-18	-9	6	-3
CC1CCCCC1NS(=O)(=O)c1ccc(S(=O)(=O)NCc2ccncc2)cc1 (stereo unspecified)	-3	-16	81*	-11	4	18
O=C(OCCN=C1NS(=O)(=O)c2ccccc21)c1cccnc1	5	-3	-25	15	2	6
O=C1NCCCc2c1oc1ccc(O)cc21	4	50*	-3	10	1	12
CCOC(=O)Cc1csc(NS(=O)(=O)c2ccc3c4c(cccc24)C(=O)N3CC)n1	5	-8	24	2	-1	55*
CC(=NCc1ccco1)c1c(O)n(C2CCCCC2)c(=O)[nH]c1=O	0	9	-2	4	6	20
Cc1cc(C)cc(OCc2nnc(SCC(=O)c3ccc(Br)cc3)o2)c1	1	-6	20	19	-11	-3
O=C(Nc1ccccn1)c1ccc2ccccc2n1	-1	70*	-1	7	-1	14
CC(=NCc1ccco1)c1c(C)[nH]n(-c2nc3ccccc3s2)c1=O	-2	-5	-9	-1	-6	46*
Cc1ccc(S(=O)(=O)NC2(C(F)(F)F)C(=O)Nc3c2c(=O)n(C)c(=O)n3C)cc1 (stereo unspecified)	2	-7	-1	14	-3	-9
